Data on 13 compounds can be found in PubChem BioAssay (NCI).

Molecules are shown by their SMILES. The panel holds about 83,000 compounds, 20% with a hit somewhere; the sample as a whole holds those more often.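 Activity criterion: percent growth below 10, measured after cells in 96-well plates were exposed to a single compound concentration for 48 hours.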 Values without a mark were called inactive. Calls of active or inactive are those of the source.

Common to all, as to assay: NCI-60 one-dose screen, 48 h (100 = growth as untreated, 0 = no growth, -100 = all killed)
Holding throughout (details): 10 µM unless noted

The test system of experiment [1] is SR leukemia.
Experiment [2] relates to RPMI-8226 leukemia.
The test system of experiment [3] is OVCAR-8 ovarian.
The test system of experiment [4] is OVCAR-5 ovarian.
The test system of experiment [5] is OVCAR-4 ovarian.
Experiment [6] relates to SK-OV-3 ovarian.
The test system of experiment [7] is IGROV1 ovarian.
Experiment [8] concerns OVCAR-3 ovarian.
Experiment [9] deals with HS 578T breast.
Experiment [10] has as its system NCI/ADR-RES ovarian.

With `Cc1ccc(S(=O)(=O)OC[C@@]2(C)CC[C@]3(C)CC[C@]4(C)C(=C3C2)C=C[C@@H]2[C@@]3(C)CCCNC(C)(C)[C@@H]3CC[C@]24C)cc1`, the growth is -30.9% (active) in experiment [1]; -66% (active) in experiment [2]; -65.6% (active) in experiment [3]; 34.8% in experiment [4]; -40.5% (active) in experiment [5]; 104% in experiment [6]. In addition, the growth in [7] was -2.07% (active); in [8] it was 23.5%; in experiment [9], 83.4%; in experiment [10], -19.7% (active).
As to `CCOC(=O)C1=C(C)NC(=O)NC1c1c(Cl)n(-c2ccccc2)c2ccccc12` (stereo not given), the growth is 68.6% in experiment [1]; 68.4% in experiment [2]; 85.6% in experiment [3]; 84.7% in [4]; 96% in experiment [5]; 85.9% in [6]. In addition, the growth in [7] is 66.1%; in experiment [8], 69.2%; in [9], 76.1%; in [10] it was 85%.
For the compound `Cc1ccc(C(=O)N(CCCN)[C@@H](c2nc3cc(Cl)ccc3c(=O)n2Cc2ccccc2)C(C)C)cc1`, the growth is -32% (active) in experiment [1]; -36.6% (active) in [2]; -11.7% (active) in experiment [3]; -17.5% (active) in experiment [4]; 33.3% in [5]; 38.6% in experiment [6]. For the same compound, the growth in experiment [7] was 8.41% (active); in experiment [8], -13.7% (active); in experiment [9] it was -12.8% (active); in experiment [10], -30.1% (active).
`Cc1ccc(-c2nc3nc(-c4ccccc4)nc(N4CCN(S(=O)(=O)c5ccccc5)CC4)c3o2)cc1`: the growth in experiment [1] is 104%; in experiment [2] it was 105%; in [3], 75.5%; in experiment [4] it was 99%; in experiment [5] it was 99.6%; in experiment [6], 77.4%. Further, the growth was 89.2% in experiment [7], 93% in experiment [8], 43.1% in experiment [9] and 85.7% in [10].
In the case of `O=C(N=Nc1c(O)[nH]c2ccccc12)Nc1ccc(Br)cc1`, the growth is 76.7% in experiment [1]; 66.9% in experiment [2]; 98.9% in experiment [3]; 81.4% in experiment [4]; 102% in [5]; 97% in experiment [6]. For the same compound, the growth in experiment [7] was 85.2%; in experiment [8], 97.4%; in experiment [9] it was 87.4%; in experiment [10], 97.2%.
With `COC(=O)N/N=C/c1c[n+]([O-])c2ccccc2[n+]1[O-]`, the growth in experiment [1] is 93.4%; in experiment [2], 94.3%; in experiment [3] it was 90.8%; in experiment [4], 108%; in [5] it was 103%; in experiment [6] it was 29.9%. The growth is 102% in experiment [7], 111% in experiment [8], 126% in experiment [9] and 102% in experiment [10].
In the case of `COc1c(O)c(O)cc2c3c(oc12)CC(c1ccc2c(c1)OCO2)CC3=O` (stereo not given), the growth in experiment [1] was 45.2%; in [2], 62.5%; in [3], 63%; in [4] it was 116%; in [5], 80.5%; in [6], 90.1%. The growth was 54.5% in [7], 63.8% in experiment [8], 93.8% in experiment [9] and 67% in experiment [10].
Take `N=C1/C(=C2\NC3C=CC=CC3S2)C(c2ccc(Cl)cc2)C2C(=O)N(c3ccccc3)C(=S)N12` (stereo not given): the growth in experiment [1] is 105%; in experiment [2], 103%; in [3] it was 99.1%; in [4], 106%; in experiment [5], 101%; in experiment [6] it was 105%. Further, the growth in experiment [7] is 92.8%; in [8], 106%; in experiment [9], 99.2%; in [10], 95.8%.
In the case of `CC(Sc1ccccc1)C(=O)O` (stereo not given), the growth in experiment [1] was 153%; in experiment [2], 117%; in experiment [3], 99.5%; in experiment [4], 106%; in experiment [5], 102%; in [6], 97.3%. For the same compound, the growth in [7] was 81.4%; in experiment [8] it was 106%; in experiment [9], 115%; in experiment [10], 111%.
As for `CCN1CCN(C(=O)[C@]23CC[C@@H](C)[C@H](C)[C@@H]2C2=CC[C@@H]4[C@@]5(C)CCC(=O)C(C)(C)[C@@H]5CC[C@@]4(C)[C@]2(C)CC3)CC1`, the growth in experiment [1] was -13.4% (active); in [2] it was -34.4% (active); in experiment [3], 16.5%; in experiment [4], -3.73% (active); in experiment [5], 18%; in experiment [6], 16.2%. The growth in experiment [7] is 14.7%; in [8], 16.6%; in [9] it was -1.77% (active); in experiment [10], 9.16% (active).
As for `CCCn1nc(C(=O)N2CCCCC2)c2c1CCC(N1CCC(c3ccncc3)CC1)C2` (stereo not given), the growth in [1] is 123%; in experiment [2], 105%; in [3], 98.3%; in [4] it was 107%; in experiment [5] it was 103%; in [6], 109%. Further, the growth is 113% in [7], 106% in [8], 103% in [9] and 101% in experiment [10].
Consider `CCN(CC)/C([O-])=c1\cccc\c1=C1\N=C(c2ccccc2)N=C1[n+]1ccc(-c2ccccc2)cc1`, for which the growth was 102% in experiment [1]; 98.4% in [2]; 97.6% in [3]; 87.8% in [4]; 99.5% in experiment [5]; 105% in experiment [6]. Further, the growth in experiment [7] was 54.7%; in experiment [8], 94%; in experiment [9], 109%; in experiment [10], 98.2%.
As for `Cn1cc(-c2csc(-c3cn(CCOC(N)=O)c4ccccc34)n2)c2cccnc21`, the growth in experiment [1] was 20.3%; in [2], 74.1%; in experiment [3] it was 89.4%; in [4] it was 104%; in experiment [5], 102%; in experiment [6], 95.2%. The growth in experiment [7] is 77.7%; in [8], 94.9%; in experiment [9], 92.6%; in experiment [10], 82.9%.
